# Measurements published in publication PMC11062922 (Nature Chemical Biology, 2023).
# Read-outs that look alike come from different tables or passages of the source.
# Tested on: ERN1
# Settings: read-out: apparent Kd, n = 1
substance,measurement,setting,value
Lestaurtinib,potency estimated from few doses,"compound concentrations:100 nM and 1000 nM (sheet 'Lestaurtinib' of Supplementary Table 1),run:Lestaurtinib_02422_R1,Plate:MR006",64.3 nM
same,potency estimated from few doses,"compound concentrations:100 nM and 1000 nM (sheet 'Lestaurtinib' of Supplementary Table 1),run:Lestaurtinib_02422_R2,Plate:MR006",68.1 nM
same,potency estimated from few doses,"compound concentrations:100 nM and 1000 nM (sheet 'Lestaurtinib' of Supplementary Table 1),run:Lestaurtinib_02422_R3,Plate:MR006",67.9 nM
same,potency estimated from few doses,"compound concentrations:100 nM and 1000 nM (sheet 'Lestaurtinib' of Supplementary Table 1),run:Lestaurtinib_02438_R1,Plate:MR008",49.4 nM
same,potency estimated from few doses,"compound concentrations:100 nM and 1000 nM (sheet 'Lestaurtinib' of Supplementary Table 1),run:Lestaurtinib_02438_R2,Plate:MR008",63.9 nM
same,potency estimated from few doses,"compound concentrations:100 nM and 1000 nM (sheet 'Lestaurtinib' of Supplementary Table 1),run:Lestaurtinib_02438_R3,Plate:MR008",64.3 nM
same,potency estimated from few doses,"compound concentrations:100 nM and 1000 nM (sheet 'Lestaurtinib' of Supplementary Table 1),run:Lestaurtinib_02443_R1,Plate:MR009",67.3 nM
same,potency estimated from few doses,"compound concentrations:100 nM and 1000 nM (sheet 'Lestaurtinib' of Supplementary Table 1),run:Lestaurtinib_02443_R2,Plate:MR009",58.1 nM
same,potency estimated from few doses,"compound concentrations:100 nM and 1000 nM (sheet 'Lestaurtinib' of Supplementary Table 1),run:Lestaurtinib_02443_R3,Plate:MR009",63.3 nM
same,potency estimated from few doses,"compound concentrations:100 nM and 1000 nM (sheet 'Lestaurtinib' of Supplementary Table 1),run:Lestaurtinib_02473_R1,Plate:MR010",52.6 nM
same,potency estimated from few doses,"compound concentrations:100 nM and 1000 nM (sheet 'Lestaurtinib' of Supplementary Table 1),run:Lestaurtinib_02473_R2,Plate:MR010",60.5 nM
same,potency estimated from few doses,"compound concentrations:100 nM and 1000 nM (sheet 'Lestaurtinib' of Supplementary Table 1),run:Lestaurtinib_02473_R3,Plate:MR010",69.9 nM
same,potency estimated from few doses,"compound concentrations:100 nM and 1000 nM (sheet 'Lestaurtinib' of Supplementary Table 1),run:Lestaurtinib_02482_R3,Plate:MR011",54.1 nM
same,potency estimated from few doses,"compound concentrations:100 nM and 1000 nM (sheet 'Lestaurtinib' of Supplementary Table 1),run:Lestaurtinib_02487_R1,Plate:MR012",58.2 nM
same,potency estimated from few doses,"compound concentrations:100 nM and 1000 nM (sheet 'Lestaurtinib' of Supplementary Table 1),run:Lestaurtinib_02496_R1,Plate:MR013",79.9 nM
same,potency estimated from few doses,"compound concentrations:100 nM and 1000 nM (sheet 'Lestaurtinib' of Supplementary Table 1),run:Lestaurtinib_02496_R2,Plate:MR013",82.7 nM
same,potency estimated from few doses,"compound concentrations:100 nM and 1000 nM (sheet 'Lestaurtinib' of Supplementary Table 1),run:Lestaurtinib_02496_R3,Plate:MR013",62.6 nM
same,potency estimated from few doses,"compound concentrations:100 nM and 1000 nM (sheet 'Lestaurtinib' of Supplementary Table 1),run:Lestaurtinib_02566_R2,Plate:MR014",99.9 nM
same,potency estimated from few doses,"compound concentrations:100 nM and 1000 nM (sheet 'Lestaurtinib' of Supplementary Table 1),run:Lestaurtinib_02572_R2,Plate:MR015",67.3 nM
same,potency estimated from few doses,"compound concentrations:100 nM and 1000 nM (sheet 'Lestaurtinib' of Supplementary Table 1),run:Lestaurtinib_02577_R1,Plate:MR016",81.4 nM
same,potency estimated from few doses,"compound concentrations:100 nM and 1000 nM (sheet 'Lestaurtinib' of Supplementary Table 1),run:Lestaurtinib_02577_R2,Plate:MR016",61.5 nM
same,potency estimated from few doses,"compound concentrations:100 nM and 1000 nM (sheet 'Lestaurtinib' of Supplementary Table 1),run:Lestaurtinib_02577_R3,Plate:MR016",56.2 nM
same,potency estimated from few doses,"compound concentrations:100 nM and 1000 nM (sheet 'Lestaurtinib' of Supplementary Table 1),run:Lestaurtinib_02584_R1,Plate:MR017",49.6 nM
same,potency estimated from few doses,"compound concentrations:100 nM and 1000 nM (sheet 'Lestaurtinib' of Supplementary Table 1),run:Lestaurtinib_02584_R2,Plate:MR017",50.5 nM
same,potency estimated from few doses,"compound concentrations:100 nM and 1000 nM (sheet 'Lestaurtinib' of Supplementary Table 1),run:Lestaurtinib_02584_R3,Plate:MR017",79.4 nM
same,potency estimated from few doses,"compound concentrations:100 nM and 1000 nM (sheet 'Lestaurtinib' of Supplementary Table 1),run:Lestaurtinib_02601_R1,Plate:MR018",73.5 nM
same,potency estimated from few doses,"compound concentrations:100 nM and 1000 nM (sheet 'Lestaurtinib' of Supplementary Table 1),run:Lestaurtinib_02601_R2,Plate:MR018",93.1 nM
same,potency estimated from few doses,"compound concentrations:100 nM and 1000 nM (sheet 'Lestaurtinib' of Supplementary Table 1),run:Lestaurtinib_02601_R3,Plate:MR018",63.8 nM
same,potency estimated from few doses,"compound concentrations:100 nM and 1000 nM (sheet 'Lestaurtinib' of Supplementary Table 1),run:Lestaurtinib_02606_R1,Plate:MR019",79.4 nM
same,potency estimated from few doses,"compound concentrations:100 nM and 1000 nM (sheet 'Lestaurtinib' of Supplementary Table 1),run:Lestaurtinib_02606_R2,Plate:MR019",83.8 nM
same,potency estimated from few doses,"compound concentrations:100 nM and 1000 nM (sheet 'Lestaurtinib' of Supplementary Table 1),run:Lestaurtinib_02606_R3,Plate:MR019",87.5 nM
same,potency estimated from few doses,"compound concentrations:100 nM and 1000 nM (sheet 'Lestaurtinib' of Supplementary Table 1),run:Lestaurtinib_02624_R1,Plate:MR020",87.4 nM
same,potency estimated from few doses,"compound concentrations:100 nM and 1000 nM (sheet 'Lestaurtinib' of Supplementary Table 1),run:Lestaurtinib_02624_R2,Plate:MR020",94.5 nM
same,potency estimated from few doses,"compound concentrations:100 nM and 1000 nM (sheet 'Lestaurtinib' of Supplementary Table 1),run:Lestaurtinib_02624_R3,Plate:MR020",93.4 nM
same,potency estimated from few doses,"compound concentrations:100 nM and 1000 nM (sheet 'Lestaurtinib' of Supplementary Table 1),run:Lestaurtinib_02724_R1,Plate:MR021",90.7 nM
same,potency estimated from few doses,"compound concentrations:100 nM and 1000 nM (sheet 'Lestaurtinib' of Supplementary Table 1),run:Lestaurtinib_02724_R2,Plate:MR021",92.1 nM
same,potency estimated from few doses,"compound concentrations:100 nM and 1000 nM (sheet 'Lestaurtinib' of Supplementary Table 1),run:Lestaurtinib_02724_R3,Plate:MR021",78.5 nM
same,potency estimated from few doses,"compound concentrations:100 nM and 1000 nM (sheet 'Lestaurtinib' of Supplementary Table 1),run:Lestaurtinib_02741_R1,Plate:MR023",83.9 nM
same,potency estimated from few doses,"compound concentrations:100 nM and 1000 nM (sheet 'Lestaurtinib' of Supplementary Table 1),run:Lestaurtinib_02741_R2,Plate:MR023",80 nM
same,potency estimated from few doses,"compound concentrations:100 nM and 1000 nM (sheet 'Lestaurtinib' of Supplementary Table 1),run:Lestaurtinib_02741_R3,Plate:MR023",69.3 nM
same,potency estimated from few doses,"compound concentrations:100 nM and 1000 nM (sheet 'Lestaurtinib' of Supplementary Table 1),run:Lestaurtinib_02748_R3,Plate:MR024",74.4 nM
same,potency estimated from few doses,"compound concentrations:100 nM and 1000 nM (sheet 'Lestaurtinib' of Supplementary Table 1),run:Lestaurtinib_02752_R2,Plate:MR025",57.7 nM
